Measurements: PubChem BioAssay AID1259240 (Keith Lab, Institute of Cancer Science, University of …, 2017)
Calls of active or inactive are those of the source. No stated cut-off is given here; in the data, active means fold change mostly below about -2 (no sharp cut-off); inactive means mostly above about -1.8.

Assay: TERT promoter activity modulators, primary screen, cell-based, luciferase reporter, human (AID 1259240)
Details: A2780 TERT promoter luciferase reporter, 16 h; at 20 µM, fold versus average of vehicle-only wells

Fold change, active:
CC(C)(C)NC(=O)Cn1c(=O)oc2ccc(Cl)cc21 -3.03
CC1Cc2ccccc2N1S(=O)(=O)c1cccc2cccnc12 (stereo not drawn) -2.15
Nc1ccc(-c2nc3cc(N)c(Cl)cc3[nH]2)cc1 -4.84
O=[N+]([O-])c1c(Nc2ccc(Cl)cc2)n[nH]c1-c1nnco1 -2.07
CCc1ccc(CNc2ccc3c(c2)ncn3C(C)C)cc1 -2.78

Fold change, inactive:
Cn1c(=O)cc(SCC(=O)Nc2nc3ccccc3[nH]2)c2ccccc21 -1.01
CCOC(=O)N1CCC(Nc2c(N3CCOCC3)c(=O)c2=O)CC1 -1.09
Cc1ccc2c(C)nc(NC3=NCN(CCN4CCOCC4)CN3)nc2c1 1.05
CN1CCN(CCNC(=O)Cn2ncc3c4ccccc4n(C)c3c2=O)CC1 -1.16
COC(=O)CSCc1nc2ccccc2[nH]c1=O -1.41
CC(C)C(NS(=O)(=O)c1ccc2c(c1)oc(=O)n2C)C(=O)N1CCN(c2ccccc2F)CC1 (stereo not drawn) 1.1
CCC(CC)c1nnc(NC(=O)Cn2cnc3c2c(=O)n(C)c(=O)n3C)s1 -1.36
O=C(CC1C(=O)N(c2cccc(Cl)c2)C(=O)N1Cc1cccs1)Nc1ccccc1 (stereo not drawn) 1.26
O=C(CSc1nc(-c2ccco2)cc(C(F)(F)F)n1)N1CCc2ccccc21 -1.91
CCOC(=O)C1CCN(c2c(N(C)C3CCCCC3)c(=O)c2=O)CC1 1.32
O=C(Nc1nccs1)c1cc2ccccc2c(=O)s1 -1.86
CCc1ccc2[nH]cc(S(=O)(=O)c3ccc(C)c(C)c3)c(=O)c2c1 1.15
CN(CC(=O)NC1CCCc2ccccc21)S(=O)(=O)c1ccc2c(c1)CCC(=O)N2 (stereo not drawn) 1.18
Cc1cc(C)c2c(=O)n(CC(=O)N3CCOCC3)sc2n1 1.35
COc1ccc(-c2nc3s/c(=C\c4cccc(Cl)c4)c(=O)n3n2)cc1OC -1.08
CCOC(=O)C1CCN(c2c(NCCCN3CCCCCC3)c(=O)c2=O)CC1 -1.3
CNC(=O)c1ccc(-c2nn(C)c(=O)c3ccccc23)cc1 -1.06
CC(C)SC1=NSC2=NC(=O)/C(=C\c3ccco3)C(=N)N21 1.5
